# A selection: hits, their analogues and other compounds. The true share with any hit is near 1.8%.
# ARNT TACC3 PPI: ARNT/TACC3 interaction disruption; Q9Y6A5; AlphaScreen His-ARNT PAS-B/GST-TACC3 binding, luminescence; TACC3 fragment carries E629A point mutation; inhibition, % at 9.99 µM; 390,000 compounds, 0.66% hits;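 active = mean inhibition of replicates at least 50% and at least half of replicates each reaching 50%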;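 also: 0% = complete ARNT plus TACC3 wells and 100% = ARNT alone without TACC3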
# NRP1-CendR mod: NRP-1/CendR interaction modulation; O14786; FAM-RPARPAR peptide binding to NRP-1, fluorescence polarization; inhibition, % at 25 µM; 360,000 compounds, 0.85% hits; AID 602438;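 active = inhibition or corrected inhibition above about 18%, plus a signal ratio from 0.5 to 1.5, limit read from the data, passing the limit was not always enough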
# ABCB6 inh 2: inhibitors of human ABC transporter ABCB6 | Q9NP58 | K562-ABCB6 porphyrin accumulation, flow cytometry, 1 h; stronger effect = lower value | fluorescence ratio to DMSO, % at 10 µM | 360,000 compounds, 0.19% hits | AID 602162;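 active = fluorescence ratio to DMSO below 75%, the collection mean minus 3 SD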;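 also: signal is porphyrin accumulated inside mitochondria; 100% equals median channel fluorescence of DMSO control wells; lower ratio means ABCB6 inhibition with less porphyrin fluorescence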
# Target sequence (Q9NP58 whole entry, looked up): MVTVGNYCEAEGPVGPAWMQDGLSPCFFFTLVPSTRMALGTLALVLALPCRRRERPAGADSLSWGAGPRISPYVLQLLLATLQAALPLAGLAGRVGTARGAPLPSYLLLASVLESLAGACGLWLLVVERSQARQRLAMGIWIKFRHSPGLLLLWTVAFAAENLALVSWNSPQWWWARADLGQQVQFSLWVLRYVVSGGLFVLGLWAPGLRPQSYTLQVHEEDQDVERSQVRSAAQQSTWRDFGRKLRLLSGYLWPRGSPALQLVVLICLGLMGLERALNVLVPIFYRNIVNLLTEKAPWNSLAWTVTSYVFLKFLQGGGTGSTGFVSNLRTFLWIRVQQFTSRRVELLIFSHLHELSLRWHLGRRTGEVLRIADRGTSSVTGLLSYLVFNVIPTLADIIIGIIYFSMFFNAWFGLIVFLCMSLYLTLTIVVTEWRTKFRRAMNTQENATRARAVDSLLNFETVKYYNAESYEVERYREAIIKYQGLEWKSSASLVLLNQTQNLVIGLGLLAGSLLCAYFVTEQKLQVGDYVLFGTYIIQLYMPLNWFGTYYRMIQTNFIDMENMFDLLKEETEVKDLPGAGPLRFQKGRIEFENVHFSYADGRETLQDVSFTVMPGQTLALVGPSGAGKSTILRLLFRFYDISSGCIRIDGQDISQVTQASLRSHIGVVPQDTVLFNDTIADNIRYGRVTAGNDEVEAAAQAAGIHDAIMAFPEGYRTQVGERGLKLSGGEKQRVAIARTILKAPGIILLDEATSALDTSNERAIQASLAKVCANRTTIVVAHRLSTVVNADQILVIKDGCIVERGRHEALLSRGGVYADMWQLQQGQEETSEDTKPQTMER
# INS-1E GSIS act: primary screen for activators of insulin secretion dependent on glucose, INS-1E cells, GLuc reporter luminescence; INS-1E GLuc reporter insulin secretion, 2-3 h; activation, % at 16.6 µM; 370,000 compounds, 0.61% hits; AID 743287;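 active = lowest replicate activation of at least 40%, so every replicate reaches that level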;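 also: 0% = median of neutral control wells and 100% = median of IBMX positive control wells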
# hiPSC survival: increases survival of single human iPS cells; hiPSC single-cell survival, ATPlite luminescence; 100% = ROCK inhibitor wells, 0% = DMSO; survival enhancement, % at 20 µM; 360,000 compounds, 0.044% hits; AID 602274; in the data active = survival enhancement above about 18%;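 also: cells exposed to compounds for 16 hours before the ATP read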
# AlphaScreen ctr: AlphaScreen artifact in ARNT/TACC3 counter-screen | AC50, µM (titrated, usually from 68 µM), without a hit: top-dose activity change, negative = signal decrease | 1,200 compounds, 50% hits | AID 651705 | His-ARNT PASB-GST AlphaScreen artifact counter-screen, luminescence | shares compounds with ARNT TACC3 PPI;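 active = every separate test run was called active for a drop in luminescence, with AC50 within twice the top valid dose, actives reach about 71 µM in these data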
# The depositor's hits bear a star; / = no result shown; + = active, no number; [ ] = another dose, or the depositor's remark.
SMILES,ARNT TACC3 PPI,NRP1-CendR mod,ABCB6 inh 2,INS-1E GSIS act,hiPSC survival,AlphaScreen ctr
O=C(NCCN1CCNCC1)c1ccccc1O,/,-4,88,/,-1,/
CCN(CCNC(=O)c1cccc(N2CCCC2=O)c1)c1ccccc1,1,-4,90,/,-1,/
O=C(Nc1nc(-c2ccccn2)cs1)C1COc2ccccc2O1 (stereo not given),71*,7,88,-8,0,29µM*
O=C(CSc1n[nH]c(-c2ccccn2)n1)Nc1ccccc1,62*,2,99,5,1,7.7µM*
Cc1cc(NC(c2ccc(Cl)cc2)c2ccc3cccnc3c2O)no1 (stereo not given),55*,13,97,/,-2,10µM*
CC(C)c1ccc(O)c(NC(=O)c2ncn[nH]2)c1,31*,-14,102,20,2,-7%
CN(C)CC(=O)N1[C@@H](CO)[C@H](c2ccccc2)C12CN(CC1CC1)C2,/,/,/,3,/,/
c1cc(-c2cc3cc4c(cc3cn2)OCO4)cs1,0,5,95,1,0,/
Cc1ccc(S(=O)(=O)CCc2nnc(NC(=O)c3ccccn3)s2)cc1,73*,10,97,/,4,34µM*
CO[C@@H]1CN(C)C(=O)c2ccc(NC(=O)C3CC3)cc2OC[C@H](C)N(CCC(F)(F)F)C[C@H]1C,-9,/,/,-27,/,/
C#CCOCCOCCOCCNc1nc(N2CCN(C(=O)[C@H](Cc3ccc(O)cc3)n3cc([C@@H](N)CC(C)C)nn3)CC2)nc(N2CCN(C(=O)[C@H](Cc3cc4ccccc4[nH]3)n3cc([C@@H](N)CC(C)C)nn3)CC2)n1,/,/,/,11,/,/
Cc1[nH][nH]c(=O)c1C(c1ccc(Br)cc1)c1c(C)[nH][nH]c1=O,11*,-7,93,-7,0,-2%
CC(=O)c1ccc(N2CCN(C(=O)C(=O)c3cn(CC(=O)N4CCOCC4)c4ccccc34)CC2)cc1,/,4,104,-7,-1,/
c1ccc(CSc2ccc(-c3ccccn3)nn2)nc1,64*,-8,105,-3,-1,9.1µM*
COc1ccc(S(=O)(=O)N(C)C[C@@H]2Oc3c(NC(=O)C4CCOCC4)cccc3C(=O)N([C@H](C)CO)C[C@H]2C)cc1,5,/,/,-3,/,/
CO[C@@H]1CN(C)C(=O)c2ccc(NC(C)=O)cc2OC[C@H](C)N(Cc2ccccn2)C[C@H]1C,7,/,/,16,/,/
CCCNC(=O)C[C@@H]1C[C@H]2c3cc(NC(=O)Cc4ccncc4)ccc3O[C@H]2[C@@H](CO)O1,4,/,/,-1,/,/
OC[C@H]1[C@@H](c2ccc(C#Cc3ccccc3)cc2)[C@@H]2CN(CC3CCOCC3)CCCCN12,8,/,/,-19,/,/
CC(C)C[C@@H](CSc1ccc(Br)cc1)N1CCN(C)CCC1=O,2,10,99,-30,-1,/
CC(=NNc1ccc2ccccc2n1)c1ccccn1,/,/,/,7,/,/
O=C(COC(=O)c1ccc(Cl)nc1)Nc1nnc(-c2ccccc2)o1,79*,4,100,-6,0,-14%
O=C(N[C@H]1CC[C@@H](CCn2cc(-c3ccccn3)nn2)O[C@@H]1CO)c1ccncc1,66*,/,/,4,/,31µM*
O=C(c1cc(-c2ccccc2)on1)N1CCC(CO)CC1,/,/,/,/,/,-2%[38 µM]
CCOC(=O)c1c(C)[nH]c(N=Nc2cccc(C)c2)c1C,36*,13,104,/,2,21µM*
C/C=C/c1ccc2c(c1)O[C@@H](CN(C)C(=O)C1CCC1)[C@H](C)CN([C@@H](C)CO)S2(=O)=O,/,/,/,-7,/,/
SMILES,ARNT TACC3 PPI,NRP1-CendR mod,ABCB6 inh 2,INS-1E GSIS act,hiPSC survival,AlphaScreen ctr
CN(C)C(=O)CSc1cccc2cccnc12,60*,0,98,/,4,15µM*
O=c1oc2c3c4c(cc2s1)CCCN4CCC3,+,36*,107,/,-2,44µM*
CCCC(=O)NC(c1ccco1)c1cc([N+](=O)[O-])c2cccnc2c1O (stereo not given),59*,-9,100,-14,8,30µM*
O=C(CSc1nnc(CNC(=O)c2ccc(F)cc2)o1)Nc1nccs1,63*,-4,94,10,0,-14%
C[C@@H]1CN([C@H](C)CO)C(=O)Cc2cc(NC(=O)Cn3cnnn3)ccc2O[C@H]1CN(C)C(=O)Nc1cccc2ccccc12,5,/,/,12,/,/
Cc1ccc(S(=O)(=O)Nc2cccc3c2O[C@H](CN(C)S(=O)(=O)c2cccs2)[C@H](C)CN([C@@H](C)CO)C3=O)cc1,/,/,/,-4,/,/
O=C(Cn1c(=O)c2c(ncn2Cc2ccccc2)n(Cc2ccccc2)c1=O)N1CCc2ccccc21,-1,-5,99,/,0,/
Cc1[nH]n(-c2ccccc2)c(=O)c1/C=N/N(c1ccccc1)c1ccccc1,55*,-1,101,-18,0,23µM*
Cc1cccc(Oc2nc(-c3ccccn3)nc3ccccc23)c1,65*,-15,96,7,0,-18%
CC(C)NC(=O)N1CC2(C1)[C@H](c1ccccc1)[C@@H](CO)N2Cc1ccccc1,/,/,/,10,/,/
O=C1CCC(C(=O)OCc2ccccc2)N1 (stereo not given),-4,-3,98,-1,1,/
COCCNC(=O)c1ccc2c(c1)CCN2S(C)(=O)=O,0,6,98,-12,3,/
CN(C)S(=O)(=O)N1CCN(S(=O)(=O)c2ccc(F)cc2)CC1,51*,-7,103,1,2,0%
COc1ccc([Si](C)(C)[C@H]2[C@H](CCO)O[C@@]3(C(=O)N4c5c(cc(OC)cc53)C(C)=CC4(C)C)[C@@H]2C)cc1,42,/,/,/,/,/
CC(=O)Nc1ccc2c(c1)C(=O)N(C)[C@H]1CC[C@H](CC(=O)NCCCN3CCOCC3)O[C@H]1CO2,-11,/,/,10,/,/
O=C(Nc1ccc(Cl)cc1)N[C@@H]1CC[C@H](CCn2cc(-c3ccccc3F)nn2)O[C@@H]1CO,9,/,/,-33,/,/
CCCn1c2ccccc2c2nnc(SCC(=O)OCC)nc21,-2,1,93,/,5,/
CC(C)C#Cc1cnc2c(c1)C(=O)N([C@H](C)CO)C[C@@H](C)[C@@H](CN(C)Cc1cncnc1)O2,-6,/,/,-2,/,/
O=C(CSc1cccc2cccnc12)N1CCCC1,87*,4,90,/,-1,10µM*
COc1cc(CNCc2ccccn2)ccc1OCc1ccc(Cl)cc1Cl,55*,3,111,-1,-3,-39%
CCN(C(=O)CSc1nccn1C)c1cccc2ccccc12,68*,-10,102,-5,0,3%
O=S(=O)(c1ccccc1)N1C[C@H]2[C@@H](c3ccccc31)[C@@H](CO)N2Cc1ccccn1,27*,/,/,7,/,-31%[42 µM]
COc1ccc(S(=O)(=O)Nc2ccc3c(c2)C(=O)N([C@H](C)CO)C[C@@H](C)[C@@H](CN(C)S(=O)(=O)c2ccccc2)O3)cc1,-2,/,/,-2,/,/
O=C(Nc1ccc2c(c1)OCO2)N[C@H]1CC[C@H](CCNC(=O)C2CC2)O[C@H]1CO,-10,/,/,19,/,/
COc1ccc(CCNC(=O)CSc2nnc3ccc(-c4ccccn4)nn23)cc1,48*,1,101,6,0,68µM*
O=C(N[C@@H]1CC[C@@H](CCn2cc(-c3ccccn3)nn2)O[C@@H]1CO)c1ccncc1,77*,/,/,10,/,38µM*
COc1ccc(OC)c(-c2cc(C(=O)N3CCN(c4ncccn4)CC3)c3ccccc3n2)c1,51*,4,99,/,-2,-37%

# Compound activity (PubChem BioAssay)
